Target: CaNbp2
Experiment: SPOT peptide array binding signal intensity (averaged, normalized) (arbitrary units (background-subtracted, floor 0; scale differs between SH3 domains)); higher = stronger binding of the SH3 domain to the peptide
Procedure: (§1)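 GST-tagged SH3 domains from S. cerevisiae (Sc), A. gossypii (Ag), C. albicans (Ca) and S. pombe (Sp) were incubated at 10 ug/ml overnight at 4 C on cellulose SPOT membranes carrying 292 synthetic 15-mer peptides mined from the S. cerevisiae proteome (cysteines replaced by serines). Binding was detected with anti-GST antibody, HRP secondary and chemiluminescence, quantified with Genespotter, and reported as normalized spot intensities averaged over biological replicates.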

Binder	SPOT peptide array binding signal intensity
ALKQKKIPPPFKPHL	15.5
KTKQQKPAIPQKKSF	≤ 0

Target: CaRvs167
Experiment: as above
Procedure: as §1

Binder	SPOT peptide array binding signal intensity
ALKQKKIPPPFKPHL	≤ 0
KTKQQKPAIPQKKSF	2.33

Target: CaRvs167-3
Experiment: as above
Procedure: as §1

Binder	SPOT peptide array binding signal intensity
ALKQKKIPPPFKPHL	4.5
KTKQQKPAIPQKKSF	1.5

Target: CaSho1
Experiment: as above
Procedure: as §1

Binder	SPOT peptide array binding signal intensity
ALKQKKIPPPFKPHL	≤ 0
KTKQQKPAIPQKKSF	≤ 0

Target: CaSla1-D1-D2
Experiment: as above
Procedure: as §1

Binder	SPOT peptide array binding signal intensity
ALKQKKIPPPFKPHL	≤ 0
KTKQQKPAIPQKKSF	1260

Target: CaSla1-D3
Experiment: as above
Procedure: as §1

Binder	SPOT peptide array binding signal intensity
ALKQKKIPPPFKPHL	2
KTKQQKPAIPQKKSF	≤ 0

Target: ScAbp1
Experiment: as above
Procedure: as §1

Binder	SPOT peptide array binding signal intensity
ALKQKKIPPPFKPHL	29
KTKQQKPAIPQKKSF	1480

Target: ScBbc1
Experiment: as above
Procedure: as §1

Binder	SPOT peptide array binding signal intensity
ALKQKKIPPPFKPHL	≤ 0
KTKQQKPAIPQKKSF	3

Target: ScBem1-D1
Experiment: as above
Procedure: as §1

Binder	SPOT peptide array binding signal intensity
ALKQKKIPPPFKPHL	≤ 0
KTKQQKPAIPQKKSF	15

Target: ScBzz1-D1
Experiment: as above
Procedure: as §1

Binder	SPOT peptide array binding signal intensity
ALKQKKIPPPFKPHL	9
KTKQQKPAIPQKKSF	37

Target: ScBzz1-D2
Experiment: as above
Procedure: as §1

Binder	SPOT peptide array binding signal intensity
ALKQKKIPPPFKPHL	3
KTKQQKPAIPQKKSF	19.5

Target: ScCyk3
Experiment: as above
Procedure: as §1

Binder	SPOT peptide array binding signal intensity
ALKQKKIPPPFKPHL	≤ 0
KTKQQKPAIPQKKSF	≤ 0

Target: ScFus1
Experiment: as above
Procedure: as §1

Binder	SPOT peptide array binding signal intensity
ALKQKKIPPPFKPHL	≤ 0
KTKQQKPAIPQKKSF	≤ 0

Target: ScHof1
Experiment: as above
Procedure: as §1

Binder	SPOT peptide array binding signal intensity
ALKQKKIPPPFKPHL	1
KTKQQKPAIPQKKSF	7.75

Target: ScHse1
Experiment: as above
Procedure: as §1

Binder	SPOT peptide array binding signal intensity
ALKQKKIPPPFKPHL	74
KTKQQKPAIPQKKSF	54.5

Target: ScLsb1
Experiment: as above
Procedure: as §1

Binder	SPOT peptide array binding signal intensity
ALKQKKIPPPFKPHL	≤ 0
KTKQQKPAIPQKKSF	4

Target: ScLsb2
Experiment: as above
Procedure: as §1

Binder	SPOT peptide array binding signal intensity
ALKQKKIPPPFKPHL	≤ 0
KTKQQKPAIPQKKSF	≤ 0

Target: ScLsb3
Experiment: as above
Procedure: as §1

Binder	SPOT peptide array binding signal intensity
ALKQKKIPPPFKPHL	≤ 0
KTKQQKPAIPQKKSF	328

Target: ScLsb4
Experiment: as above
Procedure: as §1

Binder	SPOT peptide array binding signal intensity
ALKQKKIPPPFKPHL	≤ 0
KTKQQKPAIPQKKSF	≤ 0

Target: ScMyo3
Experiment: as above
Procedure: as §1

Binder	SPOT peptide array binding signal intensity
ALKQKKIPPPFKPHL	≤ 0
KTKQQKPAIPQKKSF	19

Target: ScMyo5
Experiment: as above
Procedure: as §1

Binder	SPOT peptide array binding signal intensity
ALKQKKIPPPFKPHL	1
KTKQQKPAIPQKKSF	4.75

Target: ScNbp2
Experiment: as above
Procedure: as §1

Binder	SPOT peptide array binding signal intensity
ALKQKKIPPPFKPHL	≤ 0
KTKQQKPAIPQKKSF	≤ 0

Target: ScPex13
Experiment: as above
Procedure: as §1

Binder	SPOT peptide array binding signal intensity
ALKQKKIPPPFKPHL	≤ 0
KTKQQKPAIPQKKSF	0.75

Target: ScRvs167
Experiment: as above
Procedure: as §1

Binder	SPOT peptide array binding signal intensity
ALKQKKIPPPFKPHL	≤ 0
KTKQQKPAIPQKKSF	4.67

Target: ScSho1
Experiment: as above
Procedure: as §1

Binder	SPOT peptide array binding signal intensity
ALKQKKIPPPFKPHL	≤ 0
KTKQQKPAIPQKKSF	3

Target: ScSla1-D1-D2
Experiment: as above
Procedure: as §1

Binder	SPOT peptide array binding signal intensity
ALKQKKIPPPFKPHL	≤ 0
KTKQQKPAIPQKKSF	213

Target: ScSla1-D3
Experiment: as above
Procedure: as §1

Binder	SPOT peptide array binding signal intensity
ALKQKKIPPPFKPHL	8
KTKQQKPAIPQKKSF	7.25

Target: SpAbp1-D1
Experiment: as above
Procedure: as §1

Binder	SPOT peptide array binding signal intensity
ALKQKKIPPPFKPHL	20.5
KTKQQKPAIPQKKSF	1420

Target: SpBbc1
Experiment: as above
Procedure: as §1

Binder	SPOT peptide array binding signal intensity
ALKQKKIPPPFKPHL	≤ 0
KTKQQKPAIPQKKSF	2.5

Target: SpBzz1-D1
Experiment: as above
Procedure: as §1

Binder	SPOT peptide array binding signal intensity
ALKQKKIPPPFKPHL	288
KTKQQKPAIPQKKSF	256

Target: SpBzz1-D2
Experiment: as above
Procedure: as §1

Binder	SPOT peptide array binding signal intensity
ALKQKKIPPPFKPHL	≤ 0
KTKQQKPAIPQKKSF	2

Target: SpCyk3
Experiment: as above
Procedure: as §1

Binder	SPOT peptide array binding signal intensity
ALKQKKIPPPFKPHL	≤ 0
KTKQQKPAIPQKKSF	≤ 0

Target: SpHof1
Experiment: as above
Procedure: as §1

Binder	SPOT peptide array binding signal intensity
ALKQKKIPPPFKPHL	≤ 0
KTKQQKPAIPQKKSF	0.5

Target: SpHof1-2
Experiment: as above
Procedure: as §1

Binder	SPOT peptide array binding signal intensity
ALKQKKIPPPFKPHL	≤ 0
KTKQQKPAIPQKKSF	5.75

Target: SpHof1-3
Experiment: as above
Procedure: as §1

Binder	SPOT peptide array binding signal intensity
ALKQKKIPPPFKPHL	39.5
KTKQQKPAIPQKKSF	134

Target: SpHse1
Experiment: as above
Procedure: as §1

Binder	SPOT peptide array binding signal intensity
ALKQKKIPPPFKPHL	23
KTKQQKPAIPQKKSF	3.75

Target: SpLsb1
Experiment: as above
Procedure: as §1

Binder	SPOT peptide array binding signal intensity
ALKQKKIPPPFKPHL	≤ 0
KTKQQKPAIPQKKSF	5.5

Target: SpLsb4
Experiment: as above
Procedure: as §1

Binder	SPOT peptide array binding signal intensity
ALKQKKIPPPFKPHL	≤ 0
KTKQQKPAIPQKKSF	22.5

Target: SpMyo1
Experiment: as above
Procedure: as §1

Binder	SPOT peptide array binding signal intensity
ALKQKKIPPPFKPHL	≤ 0
KTKQQKPAIPQKKSF	5

Target: SpNbp2
Experiment: as above
Procedure: as §1

Binder	SPOT peptide array binding signal intensity
ALKQKKIPPPFKPHL	≤ 0
KTKQQKPAIPQKKSF	≤ 0

Target: SpPex13
Experiment: as above
Procedure: as §1

Binder	SPOT peptide array binding signal intensity
ALKQKKIPPPFKPHL	≤ 0
KTKQQKPAIPQKKSF	≤ 0

Target: SpRvs167
Experiment: as above
Procedure: as §1

Binder	SPOT peptide array binding signal intensity
ALKQKKIPPPFKPHL	≤ 0
KTKQQKPAIPQKKSF	1

Target: SpSla1-D1-D2
Experiment: as above
Procedure: as §1

Binder	SPOT peptide array binding signal intensity
ALKQKKIPPPFKPHL	≤ 0
KTKQQKPAIPQKKSF	3

Target: SpSla1-D3
Experiment: as above
Procedure: as §1

Binder	SPOT peptide array binding signal intensity
ALKQKKIPPPFKPHL	≤ 0
KTKQQKPAIPQKKSF	1

Target: AgAbp1
Experiment: as above
Procedure: as §1

Binder	SPOT peptide array binding signal intensity
KTKQQKPAIPQKKSF	2190

Target: AgBbc1
Experiment: as above
Procedure: as §1

Binder	SPOT peptide array binding signal intensity
KTKQQKPAIPQKKSF	16.5

Target: AgBem1-D1
Experiment: as above
Procedure: as §1

Binder	SPOT peptide array binding signal intensity
KTKQQKPAIPQKKSF	7

Target: AgBzz1-D1
Experiment: as above
Procedure: as §1

Binder	SPOT peptide array binding signal intensity
KTKQQKPAIPQKKSF	73

Target: AgBzz1-D2
Experiment: as above
Procedure: as §1

Binder	SPOT peptide array binding signal intensity
KTKQQKPAIPQKKSF	21

Target: AgCyk3
Experiment: as above
Procedure: as §1

Binder	SPOT peptide array binding signal intensity
KTKQQKPAIPQKKSF	≤ 0

Target: AgFus1
Experiment: as above
Procedure: as §1

Binder	SPOT peptide array binding signal intensity
KTKQQKPAIPQKKSF	≤ 0

Target: AgHof1
Experiment: as above
Procedure: as §1

Binder	SPOT peptide array binding signal intensity
KTKQQKPAIPQKKSF	35.5

Target: AgHse1
Experiment: as above
Procedure: as §1

Binder	SPOT peptide array binding signal intensity
KTKQQKPAIPQKKSF	≤ 0

Target: AgLsb1
Experiment: as above
Procedure: as §1

Binder	SPOT peptide array binding signal intensity
KTKQQKPAIPQKKSF	≤ 0

Target: AgLsb4
Experiment: as above
Procedure: as §1

Binder	SPOT peptide array binding signal intensity
KTKQQKPAIPQKKSF	1.5

Target: AgMyo5
Experiment: as above
Procedure: as §1

Binder	SPOT peptide array binding signal intensity
KTKQQKPAIPQKKSF	4

Target: AgNbp2
Experiment: as above
Procedure: as §1

Binder	SPOT peptide array binding signal intensity
KTKQQKPAIPQKKSF	14

Target: AgRvs167
Experiment: as above
Procedure: as §1

Binder	SPOT peptide array binding signal intensity
KTKQQKPAIPQKKSF	0.333

Target: AgSho1
Experiment: as above
Procedure: as §1

Binder	SPOT peptide array binding signal intensity
KTKQQKPAIPQKKSF	≤ 0

Target: AgSla1-D1-D2
Experiment: as above
Procedure: as §1

Binder	SPOT peptide array binding signal intensity
KTKQQKPAIPQKKSF	17

Target: AgSla1-D3
Experiment: as above
Procedure: as §1

Binder	SPOT peptide array binding signal intensity
KTKQQKPAIPQKKSF	19.5

Target: CaAbp1-D1
Experiment: as above
Procedure: as §1

Binder	SPOT peptide array binding signal intensity
KTKQQKPAIPQKKSF	4040

Target: CaAbp1-D2
Experiment: as above
Procedure: as §1

Binder	SPOT peptide array binding signal intensity
KTKQQKPAIPQKKSF	6440

Target: CaBbc1
Experiment: as above
Procedure: as §1

Binder	SPOT peptide array binding signal intensity
KTKQQKPAIPQKKSF	149

Target: CaBem1-D1
Experiment: as above
Procedure: as §1

Binder	SPOT peptide array binding signal intensity
KTKQQKPAIPQKKSF	3

Target: CaBzz1-D1
Experiment: as above
Procedure: as §1

Binder	SPOT peptide array binding signal intensity
KTKQQKPAIPQKKSF	742

Target: CaBzz1-D2
Experiment: as above
Procedure: as §1

Binder	SPOT peptide array binding signal intensity
KTKQQKPAIPQKKSF	584

Target: CaCyk3
Experiment: as above
Procedure: as §1

Binder	SPOT peptide array binding signal intensity
KTKQQKPAIPQKKSF	2

Target: CaFus1
Experiment: as above
Procedure: as §1

Binder	SPOT peptide array binding signal intensity
KTKQQKPAIPQKKSF	≤ 0

Target: CaHof1
Experiment: as above
Procedure: as §1

Binder	SPOT peptide array binding signal intensity
KTKQQKPAIPQKKSF	2

Target: CaHse1
Experiment: as above
Procedure: as §1

Binder	SPOT peptide array binding signal intensity
KTKQQKPAIPQKKSF	1.75

Target: CaLsb1
Experiment: as above
Procedure: as §1

Binder	SPOT peptide array binding signal intensity
KTKQQKPAIPQKKSF	≤ 0

Target: CaLsb4
Experiment: as above
Procedure: as §1

Binder	SPOT peptide array binding signal intensity
KTKQQKPAIPQKKSF	≤ 0

Target: CaMyo5
Experiment: as above
Procedure: as §1

Binder	SPOT peptide array binding signal intensity
KTKQQKPAIPQKKSF	1.5
